# Data from PubChem BioAssay AID2810 (NMMLSC, 2010).
# Out of some 1,200 compounds screened, about 65 (5%) were called active.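 Rule for the calls: active = at either tested dose, response and 90th-percentile vesicle-stain brightness of CD8 cells under set limits and under 9% cells vesicle-bound; inactive = the rest.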 Shown is part of a subset that was picked to be rich in actives.
# Assay: modulators of CD8 T cell-vesicle binding, confirmation, cherry-picked primary hits, two concentrations (AID 2810);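 note: lower values mean blocking of vesicle binding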;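 for percent response (vesicle binding): ratio of mean FL2 vesicle stain of CD8+ cells to that row's control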
# Conditions: 2C CD8+ T cell-vesicle binding, flow cytometry; for double positive events: CD8+/vesicle+ events
# [1] = at 15.4 µM, stronger effect = lower value
structure (smiles),measurement,setting,value
CC(=O)Nc1ccc(S(=O)(=O)NC2CCSc3ccccc32)cc1 (stereo unspecified),double positive events,at 7.7 µM,13.6%
same,double positive events,[1],10.4%
same,percent response (vesicle binding),[1],146% (inactive)
same,percent response (vesicle binding),"response, at 7.7 µM",238%
Cc1cccc(C(=O)OCC(=O)Nc2c(C)n(C)n(-c3ccccc3)c2=O)c1,double positive events,at 7.7 µM,11%
same,double positive events,[1],26.9%
same,percent response (vesicle binding),[1],392% (inactive)
same,percent response (vesicle binding),"response, at 7.7 µM",320%
COc1ccc(CN2C(=O)C(C)Nc3ncnc(N4CCN(c5ccccn5)CC4)c32)cc1 (stereo unspecified),double positive events,at 7.7 µM,8.2%
same,double positive events,[1],4.1%
same,percent response (vesicle binding),[1],33.1% (active)
same,percent response (vesicle binding),"response, at 7.7 µM",235%
Cc1ccc(NC(=O)C2CCCO2)cc1[N+](=O)[O-] (stereo unspecified),double positive events,at 7.7 µM,25.5%
same,double positive events,[1],9.4%
same,percent response (vesicle binding),[1],161% (inactive)
same,percent response (vesicle binding),"response, at 7.7 µM",161%
Cc1ccccc1N=C1SC(CC(=O)Nc2ccc3ccccc3c2)C(=O)N1Cc1ccccn1 (stereo unspecified),double positive events,at 7.7 µM,8.6%
same,double positive events,[1],25.6%
same,percent response (vesicle binding),[1],157% (inactive)
same,percent response (vesicle binding),"response, at 7.7 µM",148%
O=C(Nc1ccccc1C(=O)OCC(=O)c1c[nH]c2ccccc12)c1ccco1,double positive events,at 7.7 µM,19.2%
same,double positive events,[1],23.2%
same,percent response (vesicle binding),[1],289% (inactive)
same,percent response (vesicle binding),"response, at 7.7 µM",174%
Cc1c(C(=O)N(C)Cc2ccccc2)oc2ccc(S(=O)(=O)N3CCCC3)cc12,double positive events,at 7.7 µM,25.6%
same,double positive events,[1],12.7%
same,percent response (vesicle binding),[1],191% (inactive)
same,percent response (vesicle binding),"response, at 7.7 µM",229%
O=C(Cc1cccc(NC(=O)C2CCCN(C(=O)C3CC3)C2)c1)Nc1cccc(C(=O)N2CCCC2)c1 (stereo unspecified),double positive events,at 7.7 µM,25%
same,double positive events,[1],13.2%
same,percent response (vesicle binding),[1],338% (inactive)
same,percent response (vesicle binding),"response, at 7.7 µM",438%
Cc1ccc(C(=O)NC(C)CCc2ccccc2)cc1[N+](=O)[O-] (stereo unspecified),double positive events,at 7.7 µM,27%
same,double positive events,[1],32.4%
same,percent response (vesicle binding),[1],199% (inactive)
same,percent response (vesicle binding),"response, at 7.7 µM",481%
COc1ccc(-c2cccc3c2NC(=O)C3=O)cc1OC,double positive events,at 7.7 µM,7.8%
same,double positive events,[1],26.1%
same,percent response (vesicle binding),[1],427% (inactive)
same,percent response (vesicle binding),"response, at 7.7 µM",305%
COc1cc(Cl)c(S(=O)(=O)n2cnc(C)c2)cc1Cl,double positive events,at 7.7 µM,9.6%
same,double positive events,[1],9.7%
same,percent response (vesicle binding),[1],141% (inactive)
same,percent response (vesicle binding),"response, at 7.7 µM",151%
CCOC(=O)C1(Cc2cccc(OC)c2)CCN(C/C=C/c2ccccc2)CC1,double positive events,at 7.7 µM,25.8%
same,double positive events,[1],11%
same,percent response (vesicle binding),[1],119% (inactive)
same,percent response (vesicle binding),"response, at 7.7 µM",269%
COc1ccc(S(=O)(=O)N(C)C[C@H]2Oc3ccc(NC(=O)C4CC4)cc3C(=O)N([C@H](C)CO)C[C@@H]2C)cc1,double positive events,at 7.7 µM,5.6%
same,double positive events,[1],16.6%
same,percent response (vesicle binding),[1],189% (inactive)
same,percent response (vesicle binding),"response, at 7.7 µM",102%
COc1ccc(NC(=O)Cc2ccc(C)c(C)c2)cc1S(=O)(=O)N1CCCCC1,double positive events,at 7.7 µM,37.7%
same,double positive events,[1],10.7%
same,percent response (vesicle binding),[1],257% (inactive)
same,percent response (vesicle binding),"response, at 7.7 µM",649%
COc1ccc(C(=O)CSc2nnc(CNC(=O)c3ccc(OC)c(OC)c3)n2C)cc1,double positive events,at 7.7 µM,7.6%
same,double positive events,[1],15.6%
same,percent response (vesicle binding),[1],136% (inactive)
same,percent response (vesicle binding),"response, at 7.7 µM",300%
COc1ccccc1NC(=O)Cn1cnc2sc(C)c(S(=O)(=O)N3CCCCC3)c2c1=O,double positive events,at 7.7 µM,11.3%
same,double positive events,[1],5.5%
same,percent response (vesicle binding),[1],109% (inactive)
same,percent response (vesicle binding),"response, at 7.7 µM",197%
COc1ccc([C@H]2CC(=O)C=C(c3cccc(Cl)c3)C2)cc1,double positive events,at 7.7 µM,37.2%
same,double positive events,[1],4.7%
same,percent response (vesicle binding),[1],129% (inactive)
same,percent response (vesicle binding),"response, at 7.7 µM",315%
Cc1ccc(C(=O)NC2CCCc3c2cnn3-c2ccc(F)cc2F)cn1 (stereo unspecified),double positive events,at 7.7 µM,33.7%
same,double positive events,[1],15%
same,percent response (vesicle binding),[1],329% (inactive)
same,percent response (vesicle binding),"response, at 7.7 µM",658%
CCCC(=O)N1CCc2cc(OC)c(OC)cc2C1COc1ccccc1OC (stereo unspecified),double positive events,at 7.7 µM,21.6%
same,double positive events,[1],13.8%
same,percent response (vesicle binding),[1],128% (inactive)
same,percent response (vesicle binding),"response, at 7.7 µM",276%
CCC(C)c1ccc(NC(=O)NCc2cccnc2)cc1 (stereo unspecified),double positive events,at 7.7 µM,8.6%
same,double positive events,[1],27.9%
same,percent response (vesicle binding),[1],260% (inactive)
same,percent response (vesicle binding),"response, at 7.7 µM",356%
O=C(NCC1CCCCC1)c1cccc(S(=O)(=O)N2CCCC2)c1,double positive events,at 7.7 µM,8.6%
same,double positive events,[1],8.5%
same,percent response (vesicle binding),[1],104% (inactive)
same,percent response (vesicle binding),"response, at 7.7 µM",305%
O=C(NCc1ccncc1)C(=O)NCC(c1ccco1)N1CCN(c2ccccc2F)CC1 (stereo unspecified),double positive events,at 7.7 µM,28.7%
same,double positive events,[1],13.3%
same,percent response (vesicle binding),[1],251% (inactive)
same,percent response (vesicle binding),"response, at 7.7 µM",276%
O=C(c1ccco1)N1CCN(c2ncccn2)CC1,double positive events,at 7.7 µM,27.2%
same,double positive events,[1],11.7%
same,percent response (vesicle binding),[1],199% (inactive)
same,percent response (vesicle binding),"response, at 7.7 µM",331%
Cc1ccc(C(=O)OCC(=O)NC2CCCCC2)o1,double positive events,at 7.7 µM,35.5%
same,double positive events,[1],14%
same,percent response (vesicle binding),[1],244% (inactive)
same,percent response (vesicle binding),"response, at 7.7 µM",265%
CCOC(=O)c1c(O)c2cc(Cl)ccc2n(CC)c1=O,double positive events,at 7.7 µM,10.9%
same,double positive events,[1],12%
same,percent response (vesicle binding),[1],102% (inactive)
same,percent response (vesicle binding),"response, at 7.7 µM",127%
CCn1cc(CNC(=O)c2ccc(Cl)c([N+](=O)[O-])c2)c(C)n1,double positive events,at 7.7 µM,18.4%
same,double positive events,[1],8.4%
same,percent response (vesicle binding),[1],244% (inactive)
same,percent response (vesicle binding),"response, at 7.7 µM",301%
NC(=O)NC(=O)COC(=O)CN1C(=O)C2CCCCC2C1=O (stereo unspecified),double positive events,at 7.7 µM,15.9%
same,double positive events,[1],33.3%
same,percent response (vesicle binding),[1],345% (inactive)
same,percent response (vesicle binding),"response, at 7.7 µM",151%
CCOCC(=O)Nc1ccc(S(=O)(=O)N2CCC(c3nc4ccccc4[nH]3)CC2)cc1,double positive events,at 7.7 µM,7.3%
same,double positive events,[1],21.4%
same,percent response (vesicle binding),[1],156% (inactive)
same,percent response (vesicle binding),"response, at 7.7 µM",124%
Cc1ccc(C(=O)NCCCN2CCOCC2)c(C)c1,double positive events,at 7.7 µM,30.7%
same,double positive events,[1],0.7%
same,percent response (vesicle binding),[1],30.4% (active)
same,percent response (vesicle binding),"response, at 7.7 µM",440%
COc1ccc([N+](=O)[O-])cc1NC(=O)c1ccc(N(Cc2ccccc2C)S(C)(=O)=O)cc1,double positive events,at 7.7 µM,8.4%
same,double positive events,[1],2.9%
same,percent response (vesicle binding),[1],47.7% (active)
same,percent response (vesicle binding),"response, at 7.7 µM",131%
CC1=C/C(=C(\c2ccc(O)c(C)c2)c2ccccc2S(=O)(=O)O)C=CC1=O,double positive events,at 7.7 µM,8.5%
same,double positive events,[1],0.5%
same,percent response (vesicle binding),[1],14.6% (active)
same,percent response (vesicle binding),"response, at 7.7 µM",142%
O=C(/C=C/c1ccccc1)OCC(=O)c1ccc[nH]1,double positive events,at 7.7 µM,14.3%
same,double positive events,[1],30.2%
same,percent response (vesicle binding),[1],439% (inactive)
same,percent response (vesicle binding),"response, at 7.7 µM",424%
COc1ccc(S(=O)(=O)N(C)c2ccc(C(=O)NCC3CCCO3)cc2)cc1OC (stereo unspecified),double positive events,at 7.7 µM,21.6%
same,double positive events,[1],13.3%
same,percent response (vesicle binding),[1],226% (inactive)
same,percent response (vesicle binding),"response, at 7.7 µM",413%
CCCCN(C(=O)CCCc1nc2ccccc2s1)c1c(N)n(CC(C)C)c(=O)[nH]c1=O,double positive events,at 7.7 µM,14.2%
same,double positive events,[1],7.8%
same,percent response (vesicle binding),[1],50.8% (inactive)
same,percent response (vesicle binding),"response, at 7.7 µM",386%
Cc1cc(C(=O)NCc2cc(C(=O)O)oc2C)c(C)o1,double positive events,at 7.7 µM,29.4%
same,double positive events,[1],14.9%
same,percent response (vesicle binding),[1],86.2% (inactive)
same,percent response (vesicle binding),"response, at 7.7 µM",224%
CCOC(=O)C1CCN(C(=O)c2ccc(NC(=O)C3CCCO3)cc2)CC1 (stereo unspecified),double positive events,at 7.7 µM,27.3%
same,double positive events,[1],1.9%
same,percent response (vesicle binding),[1],21.8% (active)
CCc1ccc(NC(=S)N(CCCN2CCOCC2)Cc2ccccn2)cc1,double positive events,at 7.7 µM,22.2%
same,double positive events,[1],40%
same,percent response (vesicle binding),[1],339% (inactive)
same,percent response (vesicle binding),"response, at 7.7 µM",168%
C[N+]1(C)CC2([N+](=O)[O-])CC=C(Oc3ccccc3)C([N+](=O)[O-])(C2)C1 (stereo unspecified),double positive events,at 7.7 µM,28.9%
same,double positive events,[1],3.4%
same,percent response (vesicle binding),[1],49.5% (active)
same,percent response (vesicle binding),"response, at 7.7 µM",485%
CCc1ccccc1NC(=O)NCc1ccc2c(c1)OCO2,double positive events,at 7.7 µM,17.2%
same,double positive events,[1],20%
same,percent response (vesicle binding),[1],361% (inactive)
same,percent response (vesicle binding),"response, at 7.7 µM",479%
CCOc1ccc(-c2csc(NNC3=NCCCCC3)n2)cc1,double positive events,at 7.7 µM,15.2%
same,double positive events,[1],1.4%
same,percent response (vesicle binding),[1],52.5% (active)
same,percent response (vesicle binding),"response, at 7.7 µM",178%
Cc1ccc(O)c(CCc2ccccc2)n1,double positive events,at 7.7 µM,15.8%
same,double positive events,[1],2.8%
same,percent response (vesicle binding),[1],113% (inactive)
same,percent response (vesicle binding),"response, at 7.7 µM",128%
CCc1c(C)nc(SCC(=O)Nc2nc(-c3ccc(OC)cc3)cs2)[nH]c1=O,double positive events,at 7.7 µM,33.4%
same,double positive events,[1],10.4%
same,percent response (vesicle binding),[1],192% (inactive)
same,percent response (vesicle binding),"response, at 7.7 µM",289%
CC1(C)Cc2c(C#N)c(NC3CCCCC3)nc(-c3ccco3)c2CO1,double positive events,at 7.7 µM,5.9%
same,double positive events,[1],2.8%
same,percent response (vesicle binding),[1],33.8% (active)
same,percent response (vesicle binding),"response, at 7.7 µM",107%
